# Screening results deposited in PubChem BioAssay by National Center for Advancing Translational Sciences (NCATS).
# Shown are actives, neighbours in structure and some others; about 19% of the full set was active somewhere.
# MCF10A rerep: induces DNA re-replication in MCF 10a normal breast cells | AID 624296 | MCF 10A DNA re-replication, Hoechst nuclear intensity, 48 h | hit rate 2.9% among 350,000 | Potency, µM (doses to about 46.1 µM), for inactives: at the highest dose activity, positive = re-replication, most hits filed as activators; also: potency is read from the fitted curve at half-maximal effect; % of control where 0% means no effect; nearly all actives have a fitted effect of over 50% in size
# SW480 rerep: inducers of DNA re-replication in SW480 colon cancer cells | SW480 DNA re-replication, Hoechst DNA content imaging, 48 h | Potency, µM (doses to about 46.1 µM), without a hit: at the top dose re-replication activation, hits mostly activators | hit rate 1.8% among 340,000 | AID 624297; also: potency is read from the fitted curve at half-maximal effect; % of control where 0% means no effect; nearly all actives have a fitted effect of over 55% in size
#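 Per well, 250 cells were exposed to pinned compound for 48 hr. Nuclear DNA was visualised with Hoechst (40 min, 37 C) and total object intensity recorded by fluorescence scanning.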
# Chronic BCR inh: chronic active BCR signaling inhibition. ABC-DLBCL IkBa-CBG/CBR reporter, luminescence ratio, 4 h. Potency, µM (highest dose often 46.1 µM), for inactives: at the highest dose activity change, negative = inhibition, hits mostly inhibitors. hit rate 0.05% among 340,000; active = well fitted inhibition curve with a large enough effect in the signal ratio, with a control signal flat, not every such curve was filed as active; inconclusive = small, poorly fitted or top-dose-only effect, or effect the other way, or a change in a side signal; the % refers to the signal ratio;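 also: potency is read from the fitted curve at half-maximal effect; plate controls were basal doxycycline-induced cells for no effect and cells given 10 µM MG132 for full effect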
#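 Concentration-response series (up to 46 uM) were applied to TMD8 dual-reporter cells for 4 h at 37C with doxycycline. Green/red ratio, after filter-overlap correction, defined %Activity; red signal alone was normalised to basal cells and zero luminescence.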
# DT40 TDP1 no CPT: qHTS for Inhibitors of human tyrosyl-DNA phosphodiesterase 1 (TDP1): qHTS in cells in absence of CPT. DT40 Tdp1-/- hTDP1 cells, no CPT, ATP luminescence, 48 h. Potency, µM (highest dose often 46.2 µM), inactives show at the highest dose activity change, negative = growth inhibition, actives largely listed as inhibitors. hit rate 15% among 420,000; also: potency is read from the fitted curve at half-maximal effect; % is scaled to controls: 0 for no effect and ±100 for the full control effect; nearly all actives have a fitted effect of over 55% in size
#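 Luminescent ATP content (CellTiter-Glo) served as the growth readout. Knockout chicken DT40 cells expressing human TDP1 were exposed to compounds without camptothecin for a minimum 48 hr at 37 °C.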
# TDP1 cell CPT: growth inhibition of DT40 Tdp1-/-;hTDP1 cells with camptothecin (screen for TDP1 inhibitors). AID 686979. chicken DT40 Tdp1-/-;hTDP1 cells + 20 nM CPT, ATP luminescence, 48 h. Potency, µM (series often up to 46.2 µM), without a hit: at the top dose activity change, negative = growth inhibition, usual class: inhibitors. hit rate 12% among 420,000; also: potency is read from the fitted curve at half-maximal effect; % is scaled to controls: 0 for no effect and ±100 for the full control effect; nearly all actives have a fitted effect of over 55% in size
#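 Cell growth measured by CellTiter-Glo luminescence after a minimum 48 h, 37 C compound exposure with 20 nM CPT in Tdp1-knockout DT40 cells stably expressing hTDP1, seeded 400/well; qHTS titration format.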
# IL1B secr inh: inflammasome signaling inhibition, IL-1 beta readout; THP-1 LPS/ATP IL-1B secretion, AlphaLISA, 16 h; stronger effect = lower value; activity change, % at 57.5 µM; hit rate 4.7% among 360,000; AID 743279; in the data active = activity change below about -50%; inconclusive = mostly about -30% to -49%; also: % is scaled to controls: 0 for no effect and ±100 for the full control effect
#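 THP-1 cells pretreated 1 hr with compounds (up to 57.5 uM final), then stimulated with LPS (250 ng/mL final) plus ATP (1.25 mM final); secreted IL-1B measured by AlphaLISA after 16 hr, decreased signal indicating inhibition.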
# An asterisk follows results filed as active; ? = inconclusive; . = not tested or not shown; ! = a repeat was not active; [ ] = another dose, or the depositor's remark. Unless noted, calls follow the shape of the dose curve; as a rule, active = well fitted curve in the direction sought with a large enough effect; inconclusive = small, poorly fitted or top-dose-only effect, or another doubt; inactive = no such curve, though single readings can be large; an effect the other way counts as inactive or inconclusive.
SMILES,MCF10A rerep,SW480 rerep,Chronic BCR inh,DT40 TDP1 no CPT,TDP1 cell CPT,IL1B secr inh
COCCN(C(=O)CSc1nnc(-c2cccs2)n1N)c1c(N)n(Cc2ccccc2)c(=O)[nH]c1=O,1%,-7%,1%,5%,9%,8
O=C(c1ccc(Oc2cc(Cl)cc(Cl)c2)o1)N1CCCCC1,8%,-4%,4%,-3%,-14%,0
CCCN(C(=O)c1ccco1)c1nnc(-c2ccccc2C)s1,20%,-146%,-13%,?,?,-22
Cc1cc(N2CCOCC2)nc2ccc(NC(=O)CCC(=O)N3CCC(C)CC3)cc12,0%,-5%,5%,?,1%,8
COc1ccc(N2CCN(C(=O)CSc3nc(C)cs3)CC2)cc1,0%,18µM*,0%,-10%,-22%,-14
Cc1nc2cncnc2n(-c2ccccc2)c1=O,.,.,.,-26%,2%,.
CC1=C(/C=C/C(C)=C/C=C/C(C)=C\C(=O)O)C(C)(C)CCC1,1%,?,.,23µM*!,?,17
Cc1ccc(-c2cnc(C(O)c3cc(C)cc(C)c3)[nH]2)cc1 (stereo not drawn),.,.,.,?,?,6
COc1ccc(-c2nnc(SCC(=O)Nc3ccc(C(C)=O)cc3)nc2-c2ccc(OC)cc2)cc1,.,.,?,10µM*,12µM*,.
CC(C)C(NC(=O)c1ccc(Cl)c([N+](=O)[O-])c1)C(=O)NCc1ccccn1 (stereo not drawn),5%,-8%,3%,-7%,-2%,-12
Cc1cc(NC(=O)CSc2nnc(C3COc4ccccc4O3)n2C)no1 (stereo not drawn),-18%,-2%,13%,-7%,-1%,-11
O=S(=O)(Nc1cccc(-c2ccc(N3CCCCC3)nn2)c1)c1cccc(F)c1,.,.,.,-29%,-24%,.
Cc1cc(C)c(S(=O)(=O)N2CCCCC2CCNC(=O)C(=O)NCc2ccccn2)c(C)c1 (stereo not drawn),5%,6%,?,?,?,-4
Cc1nc2sc(C(c3ccccc3)N3CCOCC3)c(O)n2n1 (stereo not drawn),4.6µM*,16µM*,?,-7%,9%,9
Cn1c(=N)n(CC(=O)c2ccccc2)c2ccccc21,9%,12%,?,18µM*,?,-4
CC(C(=O)Nc1ccc2c(c1)OCCO2)N(C)CC(=O)Nc1ccccc1Br (stereo not drawn),1%,-13%,?,-10%,-6%,-9
CN1CCc2c(sc3c2C(=O)NC(c2ccc(-c4ccc(Cl)cc4)o2)N3)C1 (stereo not drawn),23µM*,?,?,?,?,.
O=C1NCC(Nc2ccccc2Cl)C(=O)N1 (stereo not drawn),-1%,-5%,.,-14%,-1%,8
CC(C)(C)S(=O)N1Cc2cc(C(=O)N[C@@H]3CCN(Cc4ccccc4)C3)nc(-c3cccc(-c4cc5ccccc5o4)c3)c2[C@@H]1CCO (stereo partly drawn),.,.,.,23µM*,?,?
CCOC(=O)c1cc(-c2ccc(OC)cc2OC)nn1-c1ccc(C(=O)O)cc1,?,2%,?,-19%,-3%,0
Cc1cc(Br)cc2c(C(=O)OCC(=O)c3ccccc3)cc(-c3ccccc3)nc12,.,.,.,9%,-6%,.
Cn1nc2c3ccccc3n(Cc3ccccc3)c2nc1=S,0%,0%,5%,?,-18%,7
CC(=O)Nc1ccc(-c2nnc(SCC(=O)c3ccc4c(c3)Cc3ccccc3-4)n2C)cc1,?,1%,21%,12µM*,13µM*,2
Cc1cc(C)c2nc(-c3ccncc3)cc(C(=O)N3CCN(Cc4ccccc4Cl)CC3)c2c1,?,26%,-13%,?,?,-75*
Cc1cccc2sc(N(CCCN(C)C)C(=O)CCc3ccccc3)nc12,?,?,?,?,26µM*,-18
SMILES,MCF10A rerep,SW480 rerep,Chronic BCR inh,DT40 TDP1 no CPT,TDP1 cell CPT,IL1B secr inh
O=C(NC1CCCc2ccccc21)c1ccc2c(c1)sc1nc(-c3ccccc3)cn12 (stereo not drawn),.,.,.,18µM*,8.2µM*,.
O=c1[nH]cnc2scc(-c3ccc(Br)cc3)c12,-6%,-1%,-5%,?,-8%,-1
CCCc1nc(SCC(=O)Nc2nc3c(s2)CCCC3)c2ccccc2n1,16µM*,8%,4%,-1%,?,-24
O=C(Cc1ccc(NC(=O)C2CCN(C(=O)C3CCC3)CC2)cc1)Nc1ccc(C(=O)N2CCOCC2)cc1,-21%,-38%,.,-5%,8%,?
COc1c(C(O)CC(C)C)ccc2c1C(=O)OCc1cc(C)cc(O)c1O2 (stereo not drawn),5%,0%,4%,18µM*,?,1
O=C(/C=C/c1ccccc1O)c1ccco1,15µM*,?,?,21µM*,18µM*,-14
CC(=O)c1ccc(NC(=O)c2cnc(N3CCCC3)nc2C)cc1,.,.,.,?,-18%,.
CN(C)S(=O)(=O)c1cccc(NC(=O)c2cccc(NS(=O)(=O)c3ccccc3)c2)c1,20%,-2%,?,?,21µM*,-60*
CCCCCCCCCC(=O)N[C@@H]1c2cc(OC)c(OC)cc2C[C@H]1OCc1ccccc1,17%,2%,1%,-14%,-17%,82
Cc1ccc(Cn2c(CN(C)Cc3ccccc3)nc3c2c(=O)n(C)c(=O)n3C)cc1,-1%,-1%,?,?,?,-9
O=C(CC(=O)c1ccccc1)Nc1ccc([N+](=O)[O-])cc1,17%,5%,.,?,23µM*,?
CCOC(=O)N1CCC(NC(=O)c2cc3c(-c4ccccc4F)nn(C)c3s2)CC1,?,4%,?,8.2µM*,13µM*,19
CCc1ccc(NC(=O)C2CCN(S(=O)(=O)c3ccc4c(c3)N(C(C)=O)CCO4)CC2)cc1,-1%,-4%,1%,18µM*,-28%,11
CCCCCCCCN1C(=O)[C@H](CC(=O)NCCCN2CCCC2=O)C[C@@]2(C(=O)OC)CC(C)(C)CC=C12,.,.,.,13µM*,13µM*,-25
Cc1ccc(NC(=O)Nc2ccc3c(c2)N(C)C(=O)CS3)cc1C,-2%,-1%,?,?,?,?
COc1ccc(NC(=O)CSC(C)c2nc3ccccc3c(=O)[nH]2)cc1 (stereo not drawn),4%,2%,-3%,5%,-5%,11
COC(=O)[C@H](Cc1ccc(O)cc1)NC(=O)Cn1cnc2c(SC)nc(N)nc21,-1%,-1%,-3%,-3%,-1%,33
